The text below walks through data of paper PMC4336329 (PLoS ONE, 2015).

Hit rate of the full screen: of about 310,000 compounds, about 14,000 (4.5%) showed an effect of 50% or more. Effects have a minus sign here. The sample as a whole holds a higher share of strong results than the screen did.
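Further: peak tail current of the secondary pulse compared with the same well before compound.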

The target of this assay is human ether-à-go-go-related gene (hERG) potassium channel (human, UniProt Q12809). Nature of the assay: primary screen, population patch clamp on CHO cells stably expressing hERG; higher = less effect of the substance.
Chain of human ether-à-go-go-related gene (hERG) potassium channel (Q12809 whole entry, looked up): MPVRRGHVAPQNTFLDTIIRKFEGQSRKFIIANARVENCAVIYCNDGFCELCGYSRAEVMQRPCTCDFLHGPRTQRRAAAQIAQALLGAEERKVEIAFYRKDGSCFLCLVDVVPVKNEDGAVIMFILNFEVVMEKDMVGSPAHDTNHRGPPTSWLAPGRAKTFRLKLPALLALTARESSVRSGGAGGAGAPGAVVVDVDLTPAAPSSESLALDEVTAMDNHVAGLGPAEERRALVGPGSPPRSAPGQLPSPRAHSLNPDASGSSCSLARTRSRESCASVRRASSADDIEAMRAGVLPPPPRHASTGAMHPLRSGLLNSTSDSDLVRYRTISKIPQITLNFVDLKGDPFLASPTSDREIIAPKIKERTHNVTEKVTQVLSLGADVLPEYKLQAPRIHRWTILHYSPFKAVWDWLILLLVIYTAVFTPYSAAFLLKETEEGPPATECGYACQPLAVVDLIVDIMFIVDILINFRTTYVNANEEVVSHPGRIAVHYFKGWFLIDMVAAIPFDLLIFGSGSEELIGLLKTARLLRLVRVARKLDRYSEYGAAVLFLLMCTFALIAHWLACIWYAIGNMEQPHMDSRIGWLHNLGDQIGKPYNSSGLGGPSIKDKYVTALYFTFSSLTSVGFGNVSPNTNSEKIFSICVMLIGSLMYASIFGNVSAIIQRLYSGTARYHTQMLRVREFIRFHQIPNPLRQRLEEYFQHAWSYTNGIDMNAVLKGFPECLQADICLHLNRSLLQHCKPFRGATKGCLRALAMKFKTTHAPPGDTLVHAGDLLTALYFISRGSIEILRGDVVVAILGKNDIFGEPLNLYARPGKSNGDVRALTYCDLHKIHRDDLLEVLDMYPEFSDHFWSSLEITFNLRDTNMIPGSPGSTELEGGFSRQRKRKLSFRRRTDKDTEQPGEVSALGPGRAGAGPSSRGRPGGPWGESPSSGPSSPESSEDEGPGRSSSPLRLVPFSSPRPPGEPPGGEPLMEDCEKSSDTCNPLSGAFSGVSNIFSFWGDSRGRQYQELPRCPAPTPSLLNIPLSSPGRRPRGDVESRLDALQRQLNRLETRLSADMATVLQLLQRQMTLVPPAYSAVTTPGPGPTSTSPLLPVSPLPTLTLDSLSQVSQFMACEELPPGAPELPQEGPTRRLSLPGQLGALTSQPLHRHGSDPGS
With `Cc1cc(C)c(S(=O)(=O)Nc2cccc(C(=O)O)c2)cc1S(=O)(=O)Nc1cccc(C(=O)O)c1`, the “hERG current change (%, negative = inhibition) at 10uM” value came out at 18.2%. Turning to `Cc1ccc(NC2c3ncccc3C(=O)N2C2CCCCC2)cc1` (centres unmarked), the “hERG current change (%, negative = inhibition) at 10uM” value was 5.93%. For the compound `Cc1ccc(-n2c(C)cc(/C=C3\NC(=O)NC3=O)c2C)c(C)c1`, the “hERG current change (%, negative = inhibition) at 10uM” value is recorded as -5.9%.

Take `O=C(CCC1CCN(Cc2ccc(Cl)cc2)CC1)NC1CC1`: the “hERG current change (%, negative = inhibition) at 10uM” value is reported as -65.9%. `O=C(COc1ccc(F)cc1)Nc1nnc(-c2ccncc2)s1`: the “hERG current change (%, negative = inhibition) at 10uM” value amounted to -6.52%.

As for `O=C(NN1C(=O)C2C3c4ccccc4C(c4ccccc43)C2C1=O)c1ccc(Cl)cc1` (centres unmarked), the “hERG current change (%, negative = inhibition) at 10uM” value is on record as -8.19%. The value for `O=[N+]([O-])c1cccc(-c2nnn(C34CC5CC(CC(C5)C3)C4)n2)c1` was 5.85%; that for `OCCC1CN(Cc2cccc(C(F)(F)F)c2)CCN1Cc1ccccc1` (centres unmarked) was -46.2%; that for `COc1ccc(OCC(=O)N2CCCC(N3CCN(c4ccccc4C)CC3)C2)cc1` (centres unmarked) was -85.9%. The figure for `Cc1cc(C)c(C(=O)N2CCCC(N3CCN(c4cccc(C(F)(F)F)c4)CC3)C2)o1` (centres unmarked) is -52.1%. The figure for `N#CCCn1c(=S)[nH]c2ccccc21` is 12.9%. Take `CS(=O)(=O)c1nc(S(=O)(=O)c2ccc(Cl)cc2)c(NCCN2CCOCC2)s1`: the “hERG current change (%, negative = inhibition) at 10uM” value is recorded as -31.6%. For `CCN1CCN(c2ccc(NC(=O)c3ccc4c(c3)OCO4)cc2)CC1`, the “hERG current change (%, negative = inhibition) at 10uM” value was -54.5%. The figure for `O=C(C1CCN(c2ncnc3c2sc2cccc(F)c23)CC1)N1CCOCC1` is -27.8%; for `CCn1c(C)nc2c(=O)oc3ccccc3c21` it is -9.57%.

In the case of `CNc1ccccc1C(C)(C)c1cc(C)[nH]n1`, the “hERG current change (%, negative = inhibition) at 10uM” value is 22.6%. On to `Cc1ccc(S(=O)(=O)NC2(C(F)(F)F)NC(=O)N(c3ccc(F)cc3)C2=O)cc1` (centres unmarked), for which the “hERG current change (%, negative = inhibition) at 10uM” value amounted to 9.68%.

For `COc1ccc2cc(C(=O)C3CCCN(C4CCOCC4)C3)ccc2c1` (centres unmarked), the “hERG current change (%, negative = inhibition) at 10uM” value was -63.5%. The value for `CCOC(=O)Nc1ccc(C(=O)/C=C/c2ccccc2)cc1` was -7.78%; that for `CCN(CC)S(=O)(=O)c1ccc2c3c(cccc13)C(=O)S2` was -18.4%; that for `O=C(CNC(=O)c1ccco1)OCc1ccc(Br)cc1` was 2.8%. With `CC(C)(CO)NCc1cc(Br)ccc1OCc1ccccc1.Cl`, the “hERG current change (%, negative = inhibition) at 10uM” value is -35.5%. The figure for `C=CCn1c(O)c(N=Nc2ccccc2C)c2ccccc21` is 4.06%; for `COC(=O)C1=C(C(=O)OC)C(c2cc([N+](=O)[O-])ccc2O)c2sc(=O)[nH]c2S1` (centres unmarked) it is 1.28%; for `CC(C)(CN1CCCC1)NS(=O)(=O)c1ccc(Cl)cc1` it is 29.6%. With `CC(C(=O)NC1CCCC1)N(C(=O)CS(=O)CC(=O)Nc1ccc(F)cc1)c1ccc2c(c1)OCCO2` (centres unmarked), the “hERG current change (%, negative = inhibition) at 10uM” value is on record as -3.58%. Take `Cc1ccc(S(C)(=O)=O)cc1C(=O)N1CC(C(N)=O)Oc2ccccc21` (centres unmarked): the “hERG current change (%, negative = inhibition) at 10uM” value came to 15.6%. The figure for `O=C(Nc1ccc(Br)cc1Cl)c1cnccn1` is 5.88%; for `CCCN1CCC(=O)N([C@H](CSc2ccccc2)Cc2ccccc2)CC1` it is -69.6%. The value for `CCN(CC)CCOC(=O)C1(c2ccc(OC)c(OC)c2)CCCC1.Cl` was -16.9%. `CC1(C)Cc2ccccc2-c2nnc(SCC(=O)Nc3nc4ccccc4s3)n21`: the “hERG current change (%, negative = inhibition) at 10uM” value is reported as -74.4%. The figure for `O=C(c1cccc(OC2CCN(Cc3cc(F)cc(F)c3)CC2)c1)N1CCCC1` is -34.9%; for `Fc1cccc(Cc2noc(CN3CCC(c4ccncc4)CC3)n2)c1` it is -21.4%.

On to `CCOC(=O)C1(CC2CC2)CCN(C(=O)c2cc(OC)nc3ccccc23)CC1`, for which the “hERG current change (%, negative = inhibition) at 10uM” value is -12.9%. The figure for `COc1cc(CNCCO)cc(Br)c1OCc1ccccc1Cl.Cl` is -3.45%; for `COc1ccc(CCNC(=O)CSCc2ccc([N+](=O)[O-])cc2)cc1` it is -44.8%. As for `Cc1nonc1CN(C)C(=O)c1cc(COc2ccc(F)cc2Cl)on1`, the “hERG current change (%, negative = inhibition) at 10uM” value turned out to be -4.29%. The figure for `CCOC(=O)N1CCC(N2Cc3cccc(C(=O)Nc4cc(F)ccc4F)c3C2=O)CC1` is -23.1%; for `Cc1nc2cc(C(F)(F)F)ccc2n1C1CCN(CC(=O)N2CCOCC2)CC1` it is -44.4%; for `CCN1C(=O)/C(=C2/Sc3ccc(OC)cc3N2C)SC1=Nc1cccc(O)c1` it is 15.6%.

For the compound `Cc1ccc(S(=O)(=O)Cc2ccc(C(=O)N3CCN(c4cc(C)ccc4C)CC3)o2)cc1`, the “hERG current change (%, negative = inhibition) at 10uM” value was -18.7%. The figure for `Cc1ccccc1C(OCC(O)CN1CCC(C(N)=O)CC1)c1ccccc1` (centres unmarked) is -59.3%. As to `O=C(CCCc1nc2ccccc2s1)NCc1ccc(F)cc1`, the “hERG current change (%, negative = inhibition) at 10uM” value was -37.4%. The figure for `CCN(C(=O)c1ccco1)c1nc(-c2ccc(OC)cc2)cs1` is 8.13%. `O=C(NC(NC1CCS(=O)(=O)C1)C(Cl)(Cl)Cl)c1cccc(Cl)c1` (centres unmarked): the “hERG current change (%, negative = inhibition) at 10uM” value is -7.37%. The figure for `O=C(CN1CCCCC1)Nc1ccccc1Cl` is 21.1%. The value for `Cl.N#Cc1ccc(OCC(=O)N2CCN(Cc3ccc4c(c3)OCO4)CC2)cc1` was -68.1%; that for `COc1cc(OC)cc(OC(=O)c2cccc(S(=O)(=O)N3CCN(C)CC3)c2)c1` was -14.1%. The value for `CC(C)Cc1nnc(NC(=O)CCC(=O)NC2CC2)s1` was 21.9%; that for `CC(NC(=O)CCc1nc2cc(S(=O)(=O)N3CCOCC3)ccc2n1C)c1ccc(S(N)(=O)=O)cc1` (centres unmarked) was -57.9%; that for `CCC(NC(=O)COc1ccc([N+](=O)[O-])cc1)c1ccccc1` (centres unmarked) was -50.7%.

As to `COc1ccc(N(C(=O)c2ccco2)S(=O)(=O)c2ccccc2)cc1`, the “hERG current change (%, negative = inhibition) at 10uM” value was found to be -44.3%.

As for `Cc1ccc(OCC(=O)N2CCN(c3ccc([N+](=O)[O-])c(N4CCOCC4)c3)CC2)cc1`, the “hERG current change (%, negative = inhibition) at 10uM” value is reported as -71.4%.

`CC(C)c1ccc(NC(=O)CCS(=O)(=O)c2cccc3nonc23)cc1`: the “hERG current change (%, negative = inhibition) at 10uM” value was 1.81%. Take `COc1ccc(CC2(CO)CCN(C(=O)NCc3ccccc3)CC2)cc1`: the “hERG current change (%, negative = inhibition) at 10uM” value is -2.8%. For the compound `O=C(CN1CCC(C(=O)c2ccc(F)cc2)CC1)NCc1ccccc1F`, the “hERG current change (%, negative = inhibition) at 10uM” value came out at -39.6%.
